This note sets out measurements from PubChem BioAssay AID2685 (National Center for Advancing Translational Sciences (NCATS), 2010).

Out of some 320,000 compounds screened, about 2,100 (0.66%) were called active. Not shown: some 53% with an inconclusive outcome. This is one part of a sample in which actives are shown more often than they occur. Calls follow the shape of the dose curve; as a rule, active = well fitted inhibition curve with a large enough effect in the signal ratio, with a control signal flat (not every such curve was filed as active); inconclusive = small, poorly fitted or top-dose-only effect, or effect the other way, or a change in a side signal; inactive = flat fitted curve, though single readings scatter; the % refers to the signal ratio.
Potency is read from the fitted curve at half-maximal effect.

This test can be described thus: qHTS Assay for Lipid Storage Modulators in Drosophila S3 Cells.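 As to cell number change: cells counted by Cell Tracker Red CMTPX staining in the red channel.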 As to lipid storage change, negative = inhibition: % is scaled to controls: 0 for no effect and ±100 for the full control effect. The settings on record: BODIPY lipid droplet fluorescence, 18-24 h, cells fed with added oleic acid; cell number change: measured here: cell count max response; series mostly up to 46.1 µM. Put shortly:
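Drosophila S3 cells got compounds at several concentrations plus oleic acid (400 uM solution). Laser-scanning cytometry with 488 nm excitation read lipid droplets at 500-530 nm and cells at 575-640 nm. Percent activity was relative to 20 uM Triacsin C.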
On the technique in general: qHTS replaces the single test concentration by a dilution series.
`Cc1ccc([N+](=O)[O-])cc1NC(=O)CCCOc1ccccc1`: the Potency entry is “inactive” and the cell number change was 2.03%.

In the case of `CCC(C)Sc1ccc(-c2nc3ccc(C)cn3c2NC2CCCCC2)cc1` (centres undefined), the Potency result was “inactive” and the cell number change is -1.01%.

Turning to `OCCNCc1cc(Br)ccc1OCc1ccc(F)cc1`, the Potency entry was “inactive” and the cell number change was -0.637%.

Take `CCCCCN(C(=O)CCC(=O)OC(C)C(=O)NCc1ccccc1)c1c(N)n(CCCC)c(=O)[nH]c1=O` (centres undefined): the cell number change came out at -30.3% and the lipid storage change, negative = inhibition was 4.2% [at 0.0737 µM] (inactive).

With `CCOCCCNCc1c(Cl)cccc1Cl`, the Potency result was “inactive” and the cell number change was 5.68%.

For `O=C(Nc1ccccc1)c1cccnc1NCCc1ccccc1`, the Potency result is “inactive” and the cell number change came to -3.52%.

Turning to `CCOC(=O)c1ccccc1OC(=O)CS(=O)c1ccccc1[N+](=O)[O-]` (centres undefined), the Potency result is “inactive” and the cell number change is -21.3%.

For the molecule `CCOC(=O)c1[nH]c2cc(OC)c(OC)cc2c1NC(=O)c1nonc1C`, the Potency result was “inactive” and the cell number change was -8.79%.

Turning to `Cc1ccc(S(=O)(=O)N2CCOCC2)cc1NC(=O)COC(=O)CNC(=O)c1ccccc1`, the Potency entry was “inactive” and the cell number change is 5.41%.

With `CCOc1ccc2nc(NCCNC(=O)CC)c(C#N)cc2c1`, the Potency result was “inactive” and the cell number change was 0.214%.

For `COC(=O)c1c(C)[nH]c(C(=O)/C=C/c2ccc(C)cc2)c1C`, the Potency entry was “inactive” and the cell number change was 11.4%.

For the molecule `CC(=O)N1CCN(S(=O)(=O)c2c(C)n(C)c(=O)n(C)c2=O)CC1`, the Potency result was “inactive” and the cell number change was found to be 5.18%.

Turning to `CC1Sc2ccc(S(=O)(=O)NCCc3ccccc3)cc2NC1=O` (centres undefined), the Potency result is “inactive” and the cell number change was found to be -2.36%.

For `CCOC(=O)COc1ccc(S(=O)(=O)Nc2ccc(C)cc2)cc1`, the Potency result was “inactive” and the cell number change is 11.3%.

In the case of `O=C(NCCCn1ccnc1)Nc1ccc(Cl)cc1`, the Potency result is “inactive” and the cell number change was -5.93%.

`O=C(c1ccc(Cl)cc1)c1ccc(CN2C(=O)c3ccccc3C2=O)o1`: the Potency result was “inactive” and the cell number change was 8.92%.

Take `O=C1c2cccc3cccc(c23)C(=O)N1c1cccnc1`: the Potency entry is “inactive” and the cell number change worked out at -10.8%.

Turning to `CCCCn1nnc(NC(=O)c2sc3cc(Cl)ccc3c2Cl)n1`, the Potency entry was “inactive” and the cell number change is -11.4%.

For `COc1cc(S(=O)(=O)N(C)C)ccc1F`, the Potency entry was “inactive” and the cell number change was -10.1%.

With `Cc1onc(C(=O)N2CCN(C(c3ccccc3)c3ccccc3)CC2)c1[N+](=O)[O-]`, the Potency entry was “inactive” and the cell number change amounted to 3.65%.

Turning to `N#Cc1nc(Cc2ccccc2)oc1NCc1ccccc1`, the Potency entry was “inactive” and the cell number change is -21%.

With `CCCS(=O)(=O)Nc1cccc(-c2cn3c(n2)SCC3)c1`, the Potency entry is “inactive” and the cell number change is -21.2%.

Regarding `COc1ccc(CCNC(=O)CNC(=O)c2ccccc2Br)cc1OC`, the Potency entry was “inactive” and the cell number change worked out at 19.2%.

For `CCOc1ccc(CN2CCC(Cc3ccccc3)CC2)cc1`, the Potency entry is “inactive” and the cell number change was determined as 27.4%.

Turning to `CC(NC(=O)CCl)c1ccc(Cl)c(Cl)c1` (centres undefined), the Potency is 23.1 µM (active) and the cell number change was -24.5%.

For the molecule `CC(OC(=O)Cc1n[nH]c(=O)c2ccccc12)C(=O)Nc1ccc(F)cc1` (centres undefined), the cell number change is -13.8% and the outcome is “inactive [at 0.0737 µM]”.

For the molecule `O=C(CCc1nnc2n(CCc3ccccc3)c(=O)c3ccccc3n12)NCCCN1CCCCC1`, the Potency result was “inactive” and the cell number change was -8.94%.

On to `COc1ccc(CN2C(=O)c3cccnc3C2=O)cc1S(=O)(=O)NC(C)C`, for which the Potency entry is “inactive”.

Regarding `CCOCCc1nnc(NC(=O)CCS(=O)(=O)c2ccccc2)s1`, the Potency result is “inactive” and the cell number change is -12%.

`CCCCn1nnnc1SCC(=O)NCc1ccco1`: the Potency was 23.1 µM (active) and the cell number change was 0.128%.

For `COc1ccc(NS(=O)(=O)c2cc(NC(=O)COc3ccccc3F)ccc2OC)cc1`, the Potency was 1.64 µM (active) and the cell number change was -1.34%.

Take `COC(=O)c1c(SCC(=O)Nc2ccc(C)cc2)nc(=O)[nH]c1C`: the Potency entry was “inactive” and the cell number change was 11%.

As to `O=C(c1ccc(N2CCN(C(=O)c3ccccc3Br)CC2)cc1)c1cccc(F)c1`, the Potency entry was “inactive” and the cell number change was -10.8%.

For the molecule `CCOc1ccc(C(=O)NCC(=O)OCc2ccc(F)cc2Cl)cc1`, the Potency result was “inactive” and the cell number change was determined as 13.4%.

As to `CCN(C(=O)c1cc2c(=O)n3cccc(C)c3nc2n1CCCOC)C1CCCCC1`, the Potency was 23.1 µM (active) and the cell number change is 8.25%.

As to `O=C(CN1CCCCC1)N1CCCc2ccccc21`, the Potency result is “inactive” and the cell number change is 7.83%.

For the molecule `Cc1[nH]c2ccccc2c1SCC(=O)N1CCC(C)CC1`, the Potency result is “inactive” and the cell number change is -5.95%.

`CCn1c(=O)c(C(=O)NCc2ccccc2OC)c(O)c2ccccc21`: the Potency entry is “inactive” and the cell number change is 3.38%.

Take `CNc1snc(C)c1C(=O)OCC(=O)N(C)Cc1ccccc1`: the Potency was 14.6 µM (active) and the cell number change was -17.1%.

Regarding `N=c1c(C(=O)NCCc2ccccc2)cc2c(=O)n3ccccc3nc2n1CCCN1CCOCC1`, the Potency is 6.51 µM (active) and the cell number change is -19%.

For `O=C1NC2(CCCCCCC2)C(=O)N1Cc1ccc(F)cc1`, the Potency entry was “inactive” and the cell number change came to 7.12%.

On to `CCOC(=O)C1CCCCN1Cc1ccc(C(F)(F)F)cc1` (centres undefined), for which the Potency is 6.51 µM (active) and the cell number change is -25.6%.

`Cc1cccc2c(C(=O)O)c3c(nc12)CCCCC3`: the Potency was 18.4 µM (active) and the cell number change is -17%.

With `Cc1c(C(=O)NCc2c(F)cc(F)cc2F)oc2ccc(S(=O)(=O)N3CCOCC3)cc12`, the Potency is 2.91 µM (active) and the cell number change was determined as -3.48%.

As to `COc1ccc(NC(=O)c2ccc3c(=O)n(CC4CCCO4)c(=S)[nH]c3c2)c(OC)c1` (centres undefined), the Potency result was “inactive” and the cell number change is 0.833%.

`COc1ccc(N2CCN(CCCNC(=O)CN3C(=O)COc4ccccc43)CC2)cc1`: the Potency result was “inactive” and the cell number change is -22.1%.

For the molecule `CSc1ccc(S(=O)(=O)NC2CCCCC2)cc1`, the Potency was 23.1 µM (active) and the cell number change was 26.8%.

With `O/N=C1\CCCc2c1nc(-c1ccccc1F)n2O`, the Potency result is “inactive”.

Consider `COc1cc(/C=C(/C#N)C(=O)NCc2ccccc2)cc(OC)c1OC`, for which the Potency result was “inactive” and the cell number change was -27.2%.

As to `Cc1ccc(C)c(N2CCN(C(=O)c3ccccc3Br)CC2)c1`, the Potency result is “inactive” and the cell number change is 10.9%.

Turning to `CCCCC(=O)NS(=O)(=O)c1ccc(N=NN2CCOCC2)cc1`, the Potency entry was “inactive” and the cell number change came out at -7.29%.

In the case of `CCC(c1nnc(SCC(=O)Nc2ccc(N3CCOCC3)cc2)n1Cc1ccccc1)N(C)C` (centres undefined), the Potency entry was “inactive”.

`CC(=O)Nc1cccc(C(=O)Nc2cccc3ncccc23)c1`: the Potency entry was “inactive” and the cell number change is -6.58%.

Consider `O=C(O)CCC(=O)Nc1ccc(S(=O)(=O)c2ccc(NC(=O)CCC(=O)O)cc2)cc1`, for which the Potency result was “inactive” and the cell number change is 14.2%.

As for `Cc1ccc2nc(-c3ccccn3)cc(C(=O)NC3CCN(C)CC3)c2c1`, the Potency is 25.9 µM (active).

For `Cc1cc(C)n2c(SCCO)nnc2n1`, the Potency result was “inactive” and the cell number change came out at 8.77%.

Take `CCOC(=O)C1CCN(Cc2nnc(-c3ccccc3C)o2)CC1`: the Potency result was “inactive” and the cell number change was 14.7%.

Regarding `COc1cccc(/C=C2/C(=O)NN(c3ccccc3)C2=O)c1`, the Potency entry was “inactive” and the cell number change stood at 0.215%.

Regarding `O=C(Nc1ccc2c(c1)OCCO2)c1ccc(Cl)cc1Cl`, the Potency result was “inactive” and the cell number change is -12.4%.
